Shown are actives, neighbours in structure and some others; about 3.1% of the full set was active somewhere.
LEDGF integ inh: blockers of LEDGF/p75-dependent integrase strand transfer – biochemical, TR-FRET, high throughput, primary screen; HIV-1 integrase (with human LEDGF/p75); TR-FRET IN-LEDGF/p75 DNA integration, Eu/Cy5; inhibition, % at 3.7 µM; 0.64% of 370,000 active;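 active = inhibition above the screen-wide mean plus 3 SD, cut at about 13% in these data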;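 also: signal is the Cy5 over europium emission ratio at 671 and 618 nm; 0% = plate median of compound wells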
MBD2 DNA inh: inhibitors of MBD2 binding to methylated DNA, primary screen, biochemical, TR-FRET, DNA-binding domain, human; Methyl-CpG-binding domain protein 2 (Homo sapiens), Q9UBB5; MBD2 binding to methylated oligonucleotide; inhibition, % at 4.4 µM; 0.31% of 370,000 active; in the data active = inhibition above about 13%
Target sequence (Q9UBB5 whole entry, looked up, the tested form may be a part): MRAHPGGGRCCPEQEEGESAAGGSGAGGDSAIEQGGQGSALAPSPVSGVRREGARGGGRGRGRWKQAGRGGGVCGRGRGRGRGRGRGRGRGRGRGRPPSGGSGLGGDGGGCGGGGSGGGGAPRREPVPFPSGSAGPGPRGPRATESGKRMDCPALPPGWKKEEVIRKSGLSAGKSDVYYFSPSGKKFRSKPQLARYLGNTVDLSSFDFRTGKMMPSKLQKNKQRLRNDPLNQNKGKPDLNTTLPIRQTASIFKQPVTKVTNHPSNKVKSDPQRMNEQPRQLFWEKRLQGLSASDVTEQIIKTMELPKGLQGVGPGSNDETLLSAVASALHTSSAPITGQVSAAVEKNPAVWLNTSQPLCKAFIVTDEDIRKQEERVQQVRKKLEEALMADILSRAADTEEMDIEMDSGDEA
proKLK7 act: proKLK7 zymogen activators, primary screen, biochemical, fluorescence intensity; purified proKLK7, EDANS-DABCYL substrate fluorescence; 100% is mature enzyme control, 0% vehicle; activation, % at 7 µM; 0.9% of 370,000 active; AID 652039, 2013; Kallikrein-7 (Homo sapiens), P49862;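 active = activation above the mean of all tested compounds plus 3 SD, computed per campaign excluding outliers beyond control limits, cut at about 13% in these data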
UHRF1 binding: UHRF1 methylated DNA binding inhibitors, primary screen, counter-screen for MBD2 inhibitor project, biochemical, TR-FRET, human UHRF1, single concentration; E3 ubiquitin-protein ligase UHRF1 (Homo sapiens), Q96T88; 0.75% of 370,000 active; inhibition, % at 4.4 µM; UHRF1 binding to methylated oligo; AID 687016, 2013; in the data active = inhibition above about 21%;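 also: UHRF1 SRA domain binding a hemimethylated CpG hairpin DNA probe; 0% = median of test compound wells and 100% = reference inhibitor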
Neddyl block: inhibitors of cullin neddylation, primary screen, biochemical, TR-FRET, uHTS, NAE and Ubc12; NEDD8-conjugating enzyme Ubc12 (Homo sapiens) + NEDD8-activating enzyme E1 regulatory …; calls only at 25 µM; 0.58% of 360,000 active; AID 651699, 2012; in the data active = inhibition above about 36%
Rin1-Abl PPI inh: inhibitors of Rin1-Abl protein binding, primary screen, biochemical, TR-FRET. Tyrosine-protein kinase ABL1 (Homo sapiens) + Ras and Rab interactor 1 (Homo sapiens), …. inhibition, % at 7.35 µM. 0.4% of 360,000 active; in the data active = inhibition above about 5%, passing the limit was not always enough
Neddyl inh conf: blockade of NEDD8 conjugation to cullin – biochemical, TR-FRET, single concentration, confirmation; shares compounds with Neddyl block; 13% of 1,800 active; TR-FRET cullin neddylation biochemical assay; calls only at 25 µM; AID 652217, 2013; in the data active = inhibition above about 40%;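 also: neddylation substrate is the cullin 1 ring ligase complex with SKP2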
* marks the source's active call; other numbers are inactive results; i = inactive; · = no result shown; + = active, no number.

SMILES	LEDGF integ inh	MBD2 DNA inh	proKLK7 act	UHRF1 binding	Neddyl block	Rin1-Abl PPI inh	Neddyl inh conf
O=C(NCc1ccco1)c1cnn2c(C(F)(F)F)cc(-c3ccccc3)nc12	1.5	-3.6	0.2	-0.6	+	4.0	i
Cc1ccc(-n2ncc(-c3n[nH]c(=S)o3)c2N)cc1C	-2.5	2.5	-0.1	0.6	i	1.3	·
Cc1ccc(C)c(S(=O)(=O)C(C#N)c2nc3ccccc3nc2N2CC(C)OC(C)C2)c1 (stereo not drawn)	5.4	-1.6	0.6	-3.8	+	-4.3	i
O=C1COc2ccc(C(=O)COc3ccc(Cl)cc3Br)cc2N1	-2.2	-4.0	-0.6	-1.2	i	6.7	·
CCOC(=O)c1c2ccccc2[n+]([O-])n1[C@@H](C)C(N)=O	-0.9	2.0	8.4	-4.6	i	3.2	·
CCCCCc1cc(O)c2c(C)cc(=O)oc2c1	-1.2	0.8	-3.9	2.6	i	-4.3	·
COc1cccc(-c2nc(C#N)c(N3CCN(C(=O)c4ccco4)CC3)o2)c1	-5.4	-0.2	-0.4	0.4	+	0.2	i
CN(C)CCN(Cc1cc2cc3c(cc2[nH]c1=O)OCO3)C(=S)NCC1CCCO1 (stereo not drawn)	1.9	2.2	3.3	7.3	+	-1.0	i
CCC[C@H]1[C@@H](N(C)Cc2cccs2)CC[C@@]23CCCN2C(=O)CCC[C@@H]13	-4.5	0.6	·	0.3	·	·	·
Cc1cccn2c(=O)c3cc(C(=O)NCc4ccc(F)cc4)c(=N)n(CCCN4CCOCC4)c3nc12	0.9	-2.0	2.5	-0.8	·	-7.9	·
Cc1ccccc1-c1ccc2c(c1)[C@@H]1C[C@H](N(C)C(=O)Nc3ccccc3)[C@H]([C@H](C)O)CN1CC2	0.5	2.8	3.0	5.5	·	·	·
CCCC(=O)N1CCN(c2nc(CC(C)C)c3c(c2C#N)CCC3)CC1	0.9	-1.0	-1.8	-2.3	+	2.9	i
CCCC[C@H]1C2CC(OC(=O)Nc3cccc(C(F)(F)F)c3)C(C2)[C@H]2CCCCN21 (stereo partly drawn)	-2.3	2.3	0.3	-0.2	·	·	·
COc1ccccc1OCCSc1nc2ccccc2n1CC(N)=O	-1.1	-2.1	0.2	-1.4	i	-0.1	·
O=C1Nc2ccccc2C1=O	4.4	-7.8	0.0	1.2	i	-3.5	·
Cc1ccc(C(=O)O)cc1N=Cc1cc(Br)cc(Br)c1O	·	·	·	·	+	0.0	·
Cc1ccc(C(=O)N/N=C/c2ccc(N3CCOCC3)cc2)c(C)c1	-1.7	1.8	1.6	1.2	+	0.2	i
CCN1C(=O)c2cccc3c(S(=O)(=O)NCc4ccco4)ccc1c23	-1.3	0.3	2.6	-6.4	+	-5.8	i
CCc1nnc(NC(=O)c2ccc(-c3ccccc3F)o2)s1	0.7	0.1	0.4	0.0	+	0.6	i
O=C(NCc1ccccc1)N(Cc1cc2cc3c(cc2[nH]c1=O)OCO3)CC1CCCO1 (stereo not drawn)	0.7	3.7	1.2	-1.4	+	-1.0	i
Cc1ccc(-n2c(SCC(=O)OC(C)C)nnc2-c2ccncc2)cc1	0.3	4.4	0.2	-0.3	+	4.4	i
COc1ccc2c(c1OC)C(=O)OC2C/C(=N\NC(N)=O)c1ccccc1 (stereo not drawn)	-4.7	-1.1	0.6	2.6	i	0.8	·
COC(=O)c1ccc(C2C(C#N)=C(N)Oc3cc(N)ccc32)cc1 (stereo not drawn)	9.8	2.7	0.4	-1.8	i	-4.0	·
COc1cccc(/C=C/C(=O)OCC(=O)N2CCN(S(=O)(=O)c3ccc(Cl)cc3)CC2)c1	-3.0	-1.5	-1.9	0.7	+	-1.8	i
Cn1nc(/C=C/c2ccccc2)ccc1=O	6.1	-8.9	0.7	-5.6	+	0.8	i
